Pf growth 48h: inhibits P. falciparum growth in the first generation, 48 h; actives 5.9% (n = 310,000); P. falciparum luciferase growth in erythrocytes, 48 h; Potency, µM (top dose mostly 28.7 µM), most hits filed as inhibitors
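Cell-based growth assay: transgenic P. falciparum expressing firefly luciferase, cultured in red cells within RPMI 1640 containing 0.5% w/v Albumax, 24 mM bicarbonate and gentamycin. A drop in luciferase activity indicates inhibition.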
AMA1-RON2 inh: AMA1-RON2 (P. falciparum) interaction inhibition. actives 0.2% (n = 360,000). Potency, µM (titrated, usually from 58.2 µM), most hits filed as inhibitors. AlphaScreen AMA1-biotinylated RON2 peptide binding. AID 720542; also: nearly all actives have a fitted effect of over 45% in size
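AMA1 (3D7) with his tag at 25 nM final met compounds first, then biotinylated RON2 peptide at 25 nM; detection used donor plus acceptor beads, 10 µg/mL apiece, read by AlphaScreen after 30 min at room temperature.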
Pf growth 96h: inhibits malaria parasite growth, 96 h; P. falciparum luciferase reporter growth, 96 h; AID 504834; Potency, µM (highest dose often 28.7 µM), actives largely listed as inhibitors; actives 6.9% (n = 320,000)
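P. falciparum expressing integrated firefly luciferase, in erythrocytes at 2% hematocrit, 0.05% parasitemia, incubated with compounds 96 h at 37 C, 5% CO2. Growth inhibition read as loss of luminescence; two-generation exposure targets delayed-death apicoplast inhibitors.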
Vaccinia mCherry: vaccinia inhibition (mCherry reporter); Potency, µM (highest dose often 36.5 µM), most hits filed as inhibitors; AID 720579; Vaccinia virus mCherry reporter infection, fluorescence; actives 0.63% (n = 310,000); calls by dose curve; tested in A549 cells; also: nearly all actives have a fitted effect of over 35% in size
VACV Venus inh: vaccinia inhibition (Venus reporter) | Potency, µM (top dose mostly 36.5 µM), usual class: inhibitors | AID 720580 | actives 0.46% (n = 330,000) | Vaccinia virus Venus reporter expression, fluorescence; calls by dose curve; tested in A549 cells; also: nearly all actives have a fitted effect of over 30% in size
A number is an active result; - = inactive; ? = inconclusive; . = no result shown; ! = a repeat was not active; [ ] = remark or other dose. Most compounds without a hit are left out; they make up all but 8.7% or so of the library. Unless noted, calls follow the shape of the dose curve; as a rule, active = well fitted curve in the direction sought with a large enough effect; inconclusive = small, poorly fitted or top-dose-only effect, or another doubt; inactive = no such curve, though single readings can be large; an effect the other way counts as inactive or inconclusive.

SMILES	Pf growth 48h	AMA1-RON2 inh	Pf growth 96h	Vaccinia mCherry	VACV Venus inh
CCCCCOc1ccc(CSCCNC(=S)Nc2ccccc2)cc1	?	-	10.4µM	-	-
Cc1ccc(C(=O)c2cc([N+](=O)[O-])ccc2N2CCOCC2)c(C)c1	?	-	10µM	?	-
N#Cc1sc2nc(N3CCCCC3)c3c(c2c1N)CCCC3	5.22µM	-	?	-[1.46 µM]	?
CCCCNC(=O)CSc1nc2n[nH]c(C)c2c(=N)n1-c1cccc(C)c1	.	.	.	-	-
CC1=C(C(=O)OCc2ccccc2)C(c2ccccc2)NC(=O)N1CCCC(=O)O (stereo not given)	?	-	?	-	-
CCOC(=O)/C=C1\CN(CCC(C)C)S(=O)(=O)c2ccccc21	?	-	15µM	-	-
Cc1cccc(-c2nc3c4ccccc4n(Cc4cccc(Cl)c4)c(=O)n3n2)c1	.	.	.	-	-
Cc1cc(C)n(CCC(=O)N/N=C/c2ccc(O)cc2O)n1	?	-	?	20µM	?
Cc1cc(/C=C/c2ccnc3ccccc23)ccc1N(C)C	.	.	.	-	-
COc1ccc2c(c1)OC[C@H]1[C@H]2N2C(=O)CN(Cc3ccco3)C(=O)[C@@]2(C)[C@H]1c1ccccc1	?	-	9.3µM	-	-
Cc1ccc(NC(=O)c2c(C)nc3sc(C(=O)Nc4ccc(F)cc4)c(N)c3c2-c2ccc(C)o2)c(C)c1	.	.	.	-	-
Cc1cccc(N(CC(=O)NCc2ccc3c(c2)OCO3)C(=O)CCC(=O)Nc2ccccn2)c1C	5.9µM	-	.	.	-
CCOC(=O)c1c(-c2ccccc2)csc1NC(=O)CSc1nc(N)cc(N)n1	-	-	3.3µM	-	?
CN(CC(O)CON=C1c2ccccc2-c2ccccc21)S(=O)(=O)c1ccc(Br)cc1 (stereo not given)	6.6µM	-	?	-	?
O=C1C(Cl)=C(N2CCCCCC2)C(=O)N1c1ccccc1Cl	-	-	-	.	.
O=S(=O)(c1ccc(OCC(O)CNC23CC4CC(CC(C4)C2)C3)c(Cl)c1)N1CCOCC1 (stereo not given)	10µM	-	?	-	-
O=C(Nc1c2c(nn1-c1ccc([N+](=O)[O-])cc1)CS(=O)(=O)C2)c1cccs1	?	-	5.9µM	.	.
COc1ccc(-c2nc(CN3CCC(c4ccccc4)CC3)c(C)o2)cc1OC	11.7µM	-	13.1µM	-	-
COC(=O)c1sc2ccccc2c1S(=O)(=O)N1CCN(c2ccc(C(C)=O)cc2)CC1	.	.	.	-	-
Cc1cc(NC(=O)c2ccccc2F)cc(C)c1OCC(=O)N1CCOCC1	-	-	-	-	-
Cc1ccc(N2CC(NC(=O)/C=C\c3ccc4c(c3)OCO4)CC2=O)cc1 (stereo not given)	.	.	.	-[7.34 µM]	-[7.34 µM]
COc1ccc(Cl)cc1NC(=O)CN(C)C(=O)Cc1ccc2c(c1)CCC2	?	-	-	-	-
NS(=O)(=O)c1cccc(NC(=O)c2cccc(S(=O)(=O)N3CCCCCC3)c2)c1	.	-	.	-	-
CCOC(=O)C(=Cc1ccc(F)cc1)C(=O)OCC	-	.	-	.	.
CCCNC(=O)Cn1nc(C(F)(F)F)c2c1CCCC2	-	-	-	-	-
SMILES	Pf growth 48h	AMA1-RON2 inh	Pf growth 96h	Vaccinia mCherry	VACV Venus inh
COc1cccc(-c2sc3ccccc3c2-c2ccc(OCCN(C)C)cc2)c1	.	?	.	14µM	?
Cc1cccc(NC(=O)C2CCCN(S(=O)(=O)c3cccc4nonc34)C2)c1C (stereo not given)	.	.	.	-[7.34 µM]	-[7.34 µM]
CN(C)c1ccc(C2/C(=C(/O)c3ccc(Br)cc3)C(=O)C(=O)N2C)cc1 (stereo not given)	.	?	5.86µM	.	.
CCSc1ncc(Cl)c(C(=O)Nc2ccccc2)n1	-	-	8.3µM	-	-
CCOC(=O)N1CCC(NC(=O)CSCc2nc(-c3ccc(OCC)cc3)oc2C)CC1	12µM	-	-	.	.
COc1cccc(-c2nnc(SCC(=O)Nc3cc(C)on3)o2)c1	-	-	.	?	-
CC(=O)c1cccc(NC(=O)COc2cc3oc(=O)c(CC(C)O)c(C)c3cc2Cl)c1 (stereo not given)	?	-	10µM	-	-
CC(=O)OCCCNc1cc(Sc2nc3ccccc3s2)c2nonc2c1[N+](=O)[O-]	-	-	-	-	-
Cc1cc(C)cc(-n2ccnc2SCC(=O)Nc2nnc(C)s2)c1	.	.	.	-	-
CCOC(=O)C(C(=O)Nc1cccc(C)n1)C1CCCCC1 (stereo not given)	.	-	.	.	.
COc1ccc(NC(=O)c2nc[nH]c2C(=O)N[C@@H](CC(C)C)C(=O)OC(C)(C)C)cc1	10.4µM	-	?	?	-
O=C(c1ccc2c(=O)n3c(nc2c1)CCC3)N1CCN(S(=O)(=O)c2cccc(F)c2)CC1	12µM	-	?	-	-
CN(C)c1ccc(NS(=O)(=O)c2cc3c4c(c2)CC(=O)N4CCC3)cc1	-	-	?	.	.
Cc1ccccc1NC(=O)CSc1ccc(-c2cccnc2)nn1	-	-	10µM	-	-
CCCN1CCN(CCNC(=O)Nc2cc(OC)cc(OC)c2)CC1	.	.	.	-	-
O=C(CN1C(=O)COc2ccc(S(=O)(=O)N3CCOCC3)cc21)NCc1ccc(Cl)cc1	.	.	.	-	-
O=C(CCCSc1nc2ccccc2[nH]1)NCc1ccc(Cl)cc1	?	-	12µM	.	.
Cc1ccc(CN2CCOCCS2(=O)=O)cc1	.	.	.	-	?
NC(=O)OC[C@@H]1[C@H](NC(=O)/C(=N/OCC(=O)O)c2csc(N)n2)C(=O)N1S(=O)(=O)O	?	.	0.43µM	.	.
Cc1cc2n(n1)CCC(=O)N2Cc1ccc(C(=O)Nc2ccc(Br)c(C)c2)cc1	.	.	.	-	-
COc1ccc(C(=O)OC2=C(C(=O)c3ccccc3)N(C)S(=O)(=O)c3ccccc32)cc1OC	.	.	.	-	-
CCOC(=O)C1CCCN(C(=O)c2cc3c(=O)n(C)c4ccccc4c3s2)C1 (stereo not given)	.	.	.	-	-
O=C(COC(=O)c1ccccc1C(=O)N1CCN(c2ccccc2)CC1)Nc1ccc(F)cc1	-	-	.	?	?
COC(=O)C1=C(C)N(c2ccc(OC)cc2)C(C)=C(C(=O)OC)C1c1ccc(OC)cc1	?	-	?	-	-
CNS(=O)(=O)c1cc(-c2nnc(Nc3ccc(CC(N)=O)cc3)c3ccccc23)ccc1C	7.4µM	-	-	.	.
SMILES	Pf growth 48h	AMA1-RON2 inh	Pf growth 96h	Vaccinia mCherry	VACV Venus inh
c1ccc(CCNc2c3c(nc4ncnn24)CCC3)cc1	1.47µM	-	-	-	-
COc1ccccc1C(=O)N/C(=C\c1cn(S(=O)(=O)N(C)C)c2ccccc12)C(=O)NCCCN1CCOCC1	?	-	?	.	.
CCOc1ccc(S(=O)(=O)NCc2nc3cccnc3n2Cc2ccccc2OC)cc1	.	.	.	-	-
OC(COC(c1ccc(Cl)cc1)c1ccc(Cl)cc1)CN1CCN(c2ccccn2)CC1 (stereo not given)	?	28.2µM	?	-	-
COCCN1C(=O)C(=O)/C(=C(/O)c2ccc(OC(C)C)cc2)C1c1cccnc1 (stereo not given)	-	-	14.7µM	-	-
O=C(CSc1nc2ccccc2c(=O)[nH]1)NCc1ccc(Cl)cc1	.	-	-	.	-
O=c1cc2oc3cc(O)c(O)cc3c(-c3ccccc3O)c-2cc1O	4.1µM	1.1µM	3.7µM	-	-
CC(=O)c1ccc(NC(=O)C2CCC(CNS(=O)(=O)c3cccc4nsnc34)CC2)cc1 (stereo not given)	.	.	.	-	-

Source: PubChem BioAssay
